# D2 PAM-1 = positively modulates the human D2 dopamine receptor allosterically. AID 485347. 0.34% of 340,000 active. potentiation, % at 10 µM. HEK293 T-REx D2, calcium flux, EC20 dopamine potentiation;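 active = potentiation over 3 SD above the plate norm, cut at about 30% in these data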; note: 0% is about no effect
# Target sequence (P14416 whole entry, looked up): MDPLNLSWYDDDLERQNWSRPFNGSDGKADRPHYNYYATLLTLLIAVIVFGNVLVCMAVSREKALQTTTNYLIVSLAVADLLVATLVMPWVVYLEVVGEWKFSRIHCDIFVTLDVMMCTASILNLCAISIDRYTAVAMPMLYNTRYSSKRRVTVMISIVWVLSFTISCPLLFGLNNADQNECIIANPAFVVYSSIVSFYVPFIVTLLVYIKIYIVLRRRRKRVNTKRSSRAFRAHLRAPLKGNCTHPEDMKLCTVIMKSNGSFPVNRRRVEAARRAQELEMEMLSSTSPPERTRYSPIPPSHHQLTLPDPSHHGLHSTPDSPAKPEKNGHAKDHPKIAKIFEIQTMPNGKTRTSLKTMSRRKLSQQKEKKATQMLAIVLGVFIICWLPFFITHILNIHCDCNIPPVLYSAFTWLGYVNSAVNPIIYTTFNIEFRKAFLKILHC
#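 Calcium flux readout, no-wash dye, 1 read/s. Inducible HEK293 Trex D2 line, overnight 30 C. Compound alone 180 s (agonist flags), then EC20 dopamine, another 180 s to score potentiation.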
# D2 PAM-2 = human D2 receptor positive allosteric modulation; P14416; DiscoveRx D2 beta-arrestin cells, luminescence, 90 min; 100% = 57 uM dopamine signal; potentiation, % (test concentration not listed); 0.23% of 360,000 active; in the data active = potentiation above about 50%; inconclusive = mostly about 30% to 49%
#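 PathHunter beta-arrestin assay in DiscoveRx D2 cells. Compounds were added with an EC20 of dopamine (50 nM final) for 90 min at 37 deg C. Luminescence was read 1 h after detection reagent, with 57 uM dopamine as the EC100 control.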
# D2 ag-1 = D2 dopamine receptor (human) agonism | P14416 | 0.53% of 340,000 active | HEK293 T-REx D2 cells, calcium flux agonist mode | activation, % at 2 µM;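 active = activation over 3 SD above normal in the single-dose calcium agonist read, cut at about 30% in these data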; note: 0% is about no effect
#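 Tetracycline-induced HEK293 Trex cells with D2 receptor force-coupled to calcium signaling, plated overnight at 30 C and loaded with no-wash calcium dye. Calcium flux read kinetically for 180 s after compound addition; responses flag agonists.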
# D2 antagonist = antagonists of human D2 dopamine receptor; P14416; HEK293 TREx D2 cells, calcium flux, dopamine EC80; inhibition, % at 10 µM; 2% of 340,000 active; in the data active = inhibition above about 30%; inactive = below that, where a call was filed; note: 0% is about no effect
#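 HEK293 T-REx D2 cells, tet-induced, calcium dye no-wash. Cpd pintool add, 180 s kinetic, then EC80 DA, 180 s kinetic. Ca flux read.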
# D2 ag-2 = human D2 receptor agonism in beta-arrestin assay. 0.084% of 360,000 active. DiscoveRx PathHunter D2 beta-arrestin, luminescence, 90 min; 100% = 57 uM dopamine signal. activation, % (test concentration not listed). AID 624465. P14416; in the data active = activation above about 40%; inconclusive = between about 15% and that limit
#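 Agonist mode: compounds alone added to overnight-plated D2 PathHunter cells for 90 min at 37 C, with 57 uM final dopamine (EC100) defining full response. Beta-arrestin recruitment detected by chemiluminescent reagent, read after 1 h at ambient temperature.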
# Anesthetic bind = binds horse apoferritin like a general anesthetic; 0.074% of 350,000 active; apoferritin/1-aminoanthracene competitive binding, fluorescence; P02791; Potency, µM (top dose mostly 77.5 µM), for the others: at the highest dose activity change, negative = displacement, usual class: inhibitors; active = well fitted inhibition curve with a large enough effect; inconclusive = small, poorly fitted or top-dose-only effect; inactive = no such curve, though single readings can be large or run the other way; note: potency is the fitted concentration of half-maximal effect; % is set by controls: 0 for no effect and ±100 for the full control effect; nearly all actives have a fitted effect of over 20% in size
# Target sequence (P02791 2-175 limits assumed): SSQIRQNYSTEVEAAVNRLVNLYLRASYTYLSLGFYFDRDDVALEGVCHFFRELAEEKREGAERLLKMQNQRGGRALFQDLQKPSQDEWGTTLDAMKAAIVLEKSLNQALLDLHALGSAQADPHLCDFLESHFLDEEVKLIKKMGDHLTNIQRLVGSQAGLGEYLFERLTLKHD
#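 Apoferritin-based anesthetic binding model; compound displacement of fluorescent 1-AMA measured as endpoint fluorescence after 10 minutes at room temperature, scaled to free-ligand and complex controls.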
# Active calls of the source: *; ? = inconclusive; . = no result given. Sampled rows, rich in hits. Any-hit rate of the full collection: about 2.5%.
SMILES,D2 PAM-1,D2 PAM-2,D2 ag-1,D2 antagonist,D2 ag-2,Anesthetic bind
COc1ccc(-c2csc(C)n2)cc1Br,-12,-1,3,36*,4,?
COc1ccc(OC)c(NC(=O)C2CC(=O)N(CCc3ccc(F)cc3)C2)c1 (stereo unspecified),.,-4,.,.,-6,.
CCOc1cc(CNc2ccc(N3CCN(C(C)=O)CC3)cc2)cc(Br)c1OC,15,74*,1,-13,13,-15%
C=CCNC(=S)NC1CC(C)(C)NC(C)(C)C1,4,-16,0,16,-1,-7%
CC1(C)C(=O)NC(=O)N1Cc1ccccc1,-5,-16,0,45*,-3,.
CN(C)CCCn1c(SCC(=O)Nc2sc3c(c2C#N)CCCC3)nnc1-c1ccncc1,-4,-15,0,39*,0,-20%
N#C/C(=C\c1c(Cl)cccc1Cl)c1nc2ccccc2[nH]1,-12,-26,0,9,-2,-9%
COc1ccc(S(=O)(=O)N2CCCCCC2)cc1C(=O)N1CCCCC1,-4,-4,0,-11,3,-12%
Cc1cc(Cl)ccc1OCC(O)CN1C(C)CCCC1C (stereo unspecified),0,.,0,31*,.,-11%
COc1cc2cnc(-c3ccccc3)c(-c3cccc(C(F)(F)F)c3)c2cc1OC,1,162*,-1,-2,?,.
Cc1ccccc1CN1C(=O)c2ccccc2S(=O)c2ccc(C(=O)NCc3ccc4c(c3)OCO4)cc21 (stereo unspecified),-6,.,.,.,.,-3%
O=C(NC(=O)N1CCN(c2cccc(Cl)c2)CC1)c1ccccc1,5,-20,-2,3,1,37%
O=C(O)c1cccc2c1C(=O)c1cc([N+](=O)[O-])cc([N+](=O)[O-])c1-2,.,8,.,.,74*,.
COc1ccc(-c2ccc(SCc3cccnc3)nn2)cc1OC,.,54*,.,.,1,-12%
COc1cc(-c2csc(C)n2)ccc1O,-8,-16,1,0,-1,-8%
O=C(Nc1c(C(=O)N2CCN(c3ccccc3F)CC2)oc2ccccc12)c1ccccc1F,3,.,1,.,.,-10%
CC1CCCC(C)N1C(=O)COc1ccc(-c2nnco2)cc1 (stereo unspecified),-13,1,-1,-15,2,-17%
CCOc1ccc(OCCCC(=O)NC2=NCCS2)cc1,-9,-3,.,.,0,-5%
CSc1nc2sc3c(c2c(=O)[nH]1)CCC(C)C3 (stereo unspecified),2,-5,1,-7,-1,-4%
COc1ccc(-c2cn[nH]c2-c2ccc(OCc3ccc([N+](=O)[O-])cc3)cc2O)cc1,.,52*,.,.,12,?
CCN(C(=O)c1c(-c2ccccc2)noc1C)c1ccccc1,5,-6,0,-15,-1,4%
CCOc1ccc(S(=O)(=O)N2CCCCC2)cc1NC(=O)CN1C(=O)NC(CC)(c2ccccc2)C1=O (stereo unspecified),-1,-2,-1,5,-1,-9%
CCOC(=O)C(=O)Nc1nnc2n1CCS2,-3,.,-1,.,.,9%
COC(=O)c1ccc2c(c1)NC(=O)C(N1CCOCC1)S2 (stereo unspecified),-6,2,-1,-1,2,-8%
CC(C)c1cccc(C(C)C)c1NC(=O)c1ccccc1,-12,0,-2,43*,-4,-3%
SMILES,D2 PAM-1,D2 PAM-2,D2 ag-1,D2 antagonist,D2 ag-2,Anesthetic bind
Cc1ccc(/C=N\NC(=O)C2CC(=O)N(c3ccccc3)C2)o1 (stereo unspecified),1,-5,0,8,0,-5%
O=C(CCN1CCCCC1)Nc1cccc(Br)c1,-11,-6,0,55*,-5,-2%
CCCCCCN(C(=O)CCCCCN1C(=O)NC(c2ccc(-c3ccccc3)cc2)C(C(=O)OCc2ccccc2)=C1C)C(C(=O)NCCCC)c1ccccn1 (stereo unspecified),-10,.,1,31*,.,-15%
O=C(Nc1cccc(F)c1)c1ccc(-c2ccccc2C(F)(F)F)o1,-3,.,2,-32,.,?
Cc1ccc(NC(=O)CNCc2cccs2)c(Br)c1,8,-5,0,32*,-1,-15%
Cc1ccc(P(C)(=O)c2ccc(C)cc2)cc1,4,-7,1,5,-3,-2%
Cc1ccc(C)n1-c1ccc(C(=O)NC2CCN(Cc3ccccc3)CC2)cc1,-35,-41,0,85*,-3,5%
O=C1NC2(CCN(Cc3ccccc3)CC2)Oc2ccccc21,-14,-2,1,7,-4,0%
O=C(CCCN1CCC(c2ccccc2)C1)c1ccc2c(c1)OCCO2 (stereo unspecified),-23,-30,3,79*,-1,-24%
Cc1cc(=O)n2[nH]c(C)c(-c3ccc(Cl)cc3)c2n1,-26,-24,-2,46*,-1,7%
CC(C)=N/N=C1/NC(=O)C(c2ccccc2)S1 (stereo unspecified),.,-14,.,.,-4,.
CC1(NC(=O)C2CCCCC2)CCS(=O)(=O)C1 (stereo unspecified),-3,0,2,42*,-18,-6%
Cc1ccc(S(=O)(=O)n2ccc3cccnc32)cc1,-3,-8,1,37*,-1,-3%
Cc1nc(N2CCOCC2)c(C#N)c2c1COC(C)(C)C2,33*,2,0,-6,-4,-2%
CC(C)C(C(=O)Nc1ccc2c(c1)OCCO2)N1C(=O)c2ccccc2C1=O (stereo unspecified),-6,-8,1,-5,-4,-13%
O=C(Cc1ccccc1)NCC(=O)N1CCCC1,5,-6,2,35*,-3,-6%
CNC(=O)/C(=N\O)c1ccccc1,7,.,0,11,.,-11%
CCOC(=O)CNC(=O)c1sc(NC(=O)/C=C/c2ccccc2)nc1C,-12,-4,0,34*,0,3%
CCC1CCCCN1C1Sc2ccc(C(=O)OC)cc2NC1=O (stereo unspecified),-3,1,0,-1,-1,-8%
O=C(NC(=S)Nc1ccc(Oc2ccccc2)cc1)c1ccc(Cl)cc1,5,1,0,-36,2,-18%
CCc1ccc(NC(=O)CSc2nnc(Cc3cccn3C)n2-c2ccc(OC)cc2)cc1,-4,3,-1,-3,1,-15%
